Results: PubChem BioAssay (NCI)
The panel holds about 83,000 compounds, 20% with a hit somewhere; the sample as a whole holds those more often.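 Activity criterion: percent growth below 10, measured after cells in 96-well plates were exposed to a single compound concentration for 48 hours.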 A number with no mark means an inactive call. The source made the active and inactive calls.

Key:
Experiment in all cases: NCI-60 one-dose screen, 48 h (100 = growth as untreated, 0 = no growth, -100 = all killed)
Conditions in all cases: 10 µM unless noted
[1] = system: SR leukemia
[2] = system: RPMI-8226 leukemia
[3] = system: OVCAR-8 ovarian
[4] = system: OVCAR-5 ovarian
[5] = system: OVCAR-4 ovarian
[6] = system: SK-OV-3 ovarian
[7] = system: IGROV1 ovarian
[8] = system: OVCAR-3 ovarian
[9] = system: HS 578T breast
[10] = system: NCI/ADR-RES ovarian
[11] = system: T-47D breast
[12] = system: BT-549 breast
[13] = system: MDA-MB-435 melanoma
[14] = system: SW-620 colon
[15] = system: MCF7 breast
[16] = system: HCT-116 colon
[17] = system: HCC-2998 colon
[18] = system: KM12 colon

| SMILES | growth [1] | growth [2] | growth [3] | growth [4] | growth [5] | growth [6] | growth [7] | growth [8] | growth [9] | growth [10] | growth [11] | growth [12] | growth [13] | growth [14] | growth [15] | growth [16] | growth [17] | growth [18] |
| --- | --- | --- | --- | --- | --- | --- | --- | --- | --- | --- | --- | --- | --- | --- | --- | --- | --- | --- |
| CC1=C(C)C(=O)OC([C@](C)(O)[C@]2(O)CC[C@@]3(O)[C@@H]4C[C@H]5O[C@]56CC=CC(=O)[C@]6(C)[C@H]4CC[C@]23COC(=O)c2ccc(C)o2)C1 (some centres undefined) | 2.88% (active) | -17.3% (active) | -13.8% (active) | -69.8% (active) | -32.9% (active) | -51.7% (active) | -54.4% (active) | -96.2% (active) | 3.52% (active) | 14.5% | -57.1% (active) | -49.3% (active) | -76.9% (active) | -55.6% (active) | -66.2% (active) | -43.5% (active) | -73.7% (active) | -69% (active) |
| O=C(/C=C/c1ccc(Cl)cc1)/C=C/c1cc2ccccc2[nH]c1=O | 1.79% (active) | -22.2% (active) | -11.5% (active) | 128% | 84.1% | 99.9% | 78.8% | 15.9% | 91.2% | 86% | 48.7% | 44.6% | -1.71% (active) | 8.48% (active) | 5.22% (active) | -55.7% (active) | 73% | 28.3% |
| NS(=O)(=O)N(c1cc(C(F)(F)F)cc(C(F)(F)F)c1)C1CCN(Cc2ccc(F)cc2)CC1 | -35.1% (active) | 28.1% | 73.2% | 90.9% | 72.4% | 87.9% | 61.9% | 60% | 84% | 51.3% | 37.2% | 81% | 70.1% | 63.8% | 49.6% | 38% | -50.4% (active) | 40.2% |
| COc1ccc(CN(c2ccc(C)cc2)C2OC(=O)c3ccccc32)cc1OC (centres undefined) | 83.8% | 93.9% | 108% | 89.7% | 103% | 118% | 116% | 113% | 102% | 96.3% | 95.2% | 106% | 100% | 99.2% | 92.5% | 105% | 102% | 102% |
| COc1ccc(C/C(C)=C(\c2ccc(OCCN3CCCCCC3)cc2)c2ccc(OC(=O)C3CCCCC3)cc2)cc1 | 3.43% (active) | 40.1% | 68.9% | 81.9% | 71.7% | 77.8% | 52.3% | 63.5% | 51.6% | 73.5% | 38.1% | 83.7% | 68.8% | 64.8% | 29.3% | 38.5% | 56.9% | 63.1% |
| Cc1ccccc1CCO | 88.7% | 108% | 100% | 95.9% | 106% | 98% | 95.4% | 106% | 100% | 101% | 96.9% | 95.1% | 108% | 94.7% | 91.1% | 93.6% | 92.6% | 109% |
| Brc1cccc(-c2cc(-c3ccc4c(c3)OCCO4)[nH]n2)c1 | 31.4% [25 µM] | 20.8% [25 µM] | 29.7% [25 µM] | 39.8% [25 µM] | 58.6% [25 µM] | 39.5% [25 µM] | 30.2% [25 µM] | -7.07% [25 µM] (active) | 30% [25 µM] | 4.14% [25 µM] (active) | 29% [25 µM] | 41.7% [25 µM] | -40.2% [25 µM] (active) | 28.7% [25 µM] | 10.6% [25 µM] | 21% [25 µM] | 44.6% [25 µM] | 22.9% [25 µM] |
| c1ccc(Sc2ncnc3ccccc23)cc1 | 25.5% | 20.9% | 82.1% | 98.4% | 76% | 112% | 77.9% | 71.2% | 77.9% | 83.5% | 63.8% | 51.6% | 38.1% | 84.9% | 63.8% | 72% | 107% | 86.1% |
| COc1ccc(C(=O)c2sc3nc(-c4ccccc4OC)ccc3c2N)cc1OC | 21.6% | 19.7% | 43.2% | 89.8% | 61.5% | 107% | 57.5% | 68.9% | 55.6% | 33.1% | 26.4% | 20.9% | 31.7% | 73.6% | 62.1% | 39.3% | – | 46.1% |
| COc1c(C2CC(=O)Nc3c2cnn3Cc2ccco2)cc2c(c1OC)OCO2 (centres undefined) | 2.13% (active) | -1.94% (active) | 18% | 40.8% | 39.2% | -9.03% (active) | 52.8% | -35.9% (active) | 30.4% | 4.88% (active) | 55.6% | 8.74% (active) | -58.4% (active) | 23% | 12.8% | 12.8% | – | 16.8% |
| CCc1ccccc1NC(=O)c1sc2nc3c(cc2c1N)C(=O)CCC3 | 9.38% (active) | 17.8% | 24.3% | 33.5% | 60.9% | 6.9% (active) | 33.3% | -12.7% (active) | 22.6% | 5.24% (active) | 23.2% | 48% | -56.6% (active) | 25.7% | 8.92% (active) | 26.1% | – | 25.4% |
| Nc1nc(SCc2ccccc2)c2ncn(C3CCCC3)c2n1 | 81.4% | 92.9% | 110% | 96.4% | 101% | 107% | 98.1% | 112% | 139% | 92.5% | 98.7% | 116% | 104% | 102% | 91.7% | 107% | – | 113% |
| CCN(CC)CC(O)CNc1c2ccc([N+](=O)[O-])cc2nc2cc(OC)c(OC)cc12 (centres undefined) | -7.08% (active) | -13.8% (active) | -2.1% (active) | 10% | -39.3% (active) | -42.5% (active) | -39.9% (active) | -37.7% (active) | -18.2% (active) | 51.7% | -27.9% (active) | -69.8% (active) | -88.4% (active) | 4.13% (active) | -22.9% (active) | -23.5% (active) | – | -37.5% (active) |
| COc1cc(C2CC(=O)Nc3c2cnn3Cc2ccco2)cc2c1OCCO2 (centres undefined) | 8.04% (active) | 77.2% | 101% | 86.2% | 94.3% | 97.7% | 56.3% | 73.9% | 83.6% | 88.9% | 88.8% | 87.7% | 4.28% (active) | 56.6% | 54.1% | 72.5% | – | 48.4% |
| COC(/C=C/c1ccc([N+](=O)[O-])cc1)OC | 31.6% | 70% | 84.4% | 99.8% | 96.6% | 110% | 89% | 120% | 122% | 96% | 52% | 118% | 96.8% | 85.2% | 77.2% | 27.3% | – | 110% |
| CC(=O)CC(C)(C)c1ccc(Cl)cc1 | 101% | 98.3% | 101% | 95.7% | 93.6% | 107% | 96% | 97.4% | 99.5% | 96.2% | 94.2% | 101% | 104% | 100% | 105% | 97.5% | – | 108% |
| COc1cccc(-c2cn3c(ccc4ccccc43)n2)c1 | 31.9% | 31.8% | 45.7% | 52.7% | 61.6% | 45.7% | 41.2% | 16.7% | 21.6% | 15% | 46.1% | 37.8% | -25.6% (active) | 26.2% | 17.4% | – | 68.8% | 34.6% |
| O=C(O)c1cccc2c1-c1ccccc1C2=O | 94.2% | 124% | 103% | 92.2% | 105% | 103% | 85% | 102% | 97.7% | 100% | 93.1% | 85.8% | 97.7% | 95.7% | 92.3% | 92.6% | – | 97.9% |
